Data: PubChem BioAssay AID1845224 (National Center for Advancing Translational Sciences (NCATS), 2023)
Records with an inconclusive call do not appear. The source made the active and inactive calls. Calls follow the shape of the dose curve; as a rule, active = well fitted curve in the direction sought with a large enough effect; inconclusive = small, poorly fitted or top-dose-only effect, or another doubt; inactive = no such curve, though single readings can be large or run the other way.

These compounds were tested on NanoLuc luciferase (engineered Oplophorus gracilirostris luciferase) (assay: Confirmatory Nanoluciferase (NLuc) qHTS assay for identification of artifact compounds.). Conditions: secreted NLuc in S16 cell medium, luminescence, 5 min; series mostly up to 39 µM; activity change, negative = inhibition: at the top concentration.
From the text: PI: Alexander Tropsha Ph.D. UNC Eshelman School of Pharmacy University of North Carolina, Chapel Hill, North Carolina Hits from high-throughput screening (HTS) of chemical libraries are often false positives due to their interference with the assay detection technology. In response to this problem, we generated the largest publicly available library of chemical liabilities and developed a free webtool to predict HTS artifacts, both of which are described herein. More specifically, we generated, curated, and integrated HTS datasets for thiol reactivity, redox activity, and luciferase (firefly and nano) activity. Using these curated datasets, we developed and validated several Quantitative Structure-Interference Relationship (QSIR) models to predict nuisance behavior. […] These models were employed for virtual profiling of the National Center for Advancing Translational Science's (NCATS) in-house library, and 256 compounds for each assay were selected for the experimental validation of nuisance behavior. The BA for these external predictions ranged from 58 to 78% for compounds within the applicability domains of the models. […] The models developed in this study, along with aggregation models previously developed by our group (SCAM Detective) were implemented in "Liability Predictor," an online tool which may be used as part of chemical library design or for triaging HTS hits. Both the models and the curated datasets are publicly available at https://liability.mml.unc.edu/.
PROTOCOL TABLE SEQUENCE No. (e.g., 1, 2, 3, etc.); PARAMETER (e.g., Cells, Incubation, Reagent, etc.); VALUE; DESCRIPTION. 1; Reagent; 2 uL; Nanoluciferase media. 2; Compounds and control; 16 nL; Kalypsis pin tool (Wako USA) equipped with a 1536-well pin head. 3; Incubation; 15 min. 4; Reagent; 2 uL; Luciferase enzyme. 5; Incubation; 5 min. 6; Detection; Luminescence, ViewLux microplate reader. NOTES (numbers refer to Sequence numbers above) 1. Medium was collected from the culture flasks of NLuc-expressing S16 cells (80% confluent) prior to cell plating, filtered through a 0.22um filter, and frozen at -20C prior to use. Media was diluted (1:55) and 2 uL was dispensed into all wells of a 1536-well assay plate (solid-bottom white plate; Greiner Bio One, Monroe, NC). 2. A Wako Pin-tool (Wako Automation, Richmond, VA) was used to transfer 16 nL of compounds (consisting of 7-plates in qHTS format, final concentration range 18.3 nM to 114 uM) or control Cilnidipine (final concentration range 623 nM to 80 uM). 3. 15 min. incubation at room temperature protected from light. 4. 2 uL of NLuc substrate (1:100 in Nano-Glo luciferase buffer; Nano-Glo luminescence assay, Promega, Madison, WI) was dispensed for a final assay volume of 4 uL. 5. Plates were centrifuged (121xg, 15 seconds) and incubated for 5 minutes. 6. Samples were read for luminescence on a ViewLux CCD imager (PerkinElmer). Data were normalized to no-enzyme (0% activity) and no-inhibitor (DMSO; 100%) controls and the resulting percent inhibition data were fitted to a 4-parameter Hill equation using NCATS in-house software.
For activity change, negative = inhibition in this document: % of control where 0% means no effect.
Potency is read from the fitted curve at half-maximal effect.

Activity change, negative = inhibition, inactive:
COc1ccc(-c2c3c(=O)n(C)c(=O)n(C)c3c3n2-c2ccccc2NC3c2ccccc2OC)cc1 (stereo not given) -3.51%
COC(=O)c1c(NC(=O)c2nc(SCc3cccc(C)c3)ncc2Cl)sc2c1CCCC2 -4.52%
COc1ccccc1N1CCN(S(=O)(=O)c2c(C)nc3sc(C)c(C)n3c2=O)CC1 -6.1%
CC(=O)Nc1cc(-c2ccccc2)nn1Cc1cccc(Cl)c1 -0.214%
COc1ccc(-c2cc(C(=O)Nc3cc(C(F)(F)F)ccc3Cl)no2)cc1 -1.6%
COc1ccc(C2Nc3ccccc3C(=O)N2CC(C)(C)C)cc1COc1ccc(NC(C)=O)cc1 (stereo not given) -8.01%
CCOc1ccccc1-n1nnc(-c2nc(-c3ccccc3)no2)c1N -7.29%
O=C(CSc1ccnc(=O)[nH]1)NCc1ccc(F)cc1 -1.74%
Cc1c(Cl)cccc1NC(=O)N1CCOc2ccccc21 -2.38%
O=c1oc2ccc(F)cc2cc1-c1nc(-c2cccs2)no1 -6.64%
CCOc1ccccc1NC(=O)N1CCCn2nc(C)cc21 0%
Cn1cc(S(=O)(=O)N2CCCC2)cc1C(=O)Nc1ccc(C(F)(F)F)cc1 -8.69%
COc1cccc(N2CCN(c3c4c(nc5nncn35)CCC4)CC2)c1 -13.7%
CC1=CC23C(=O)C(C=C(CO)[C@@H](O)[C@]2(O)[C@H]1O)[C@H]1[C@@H](C[C@H]3C)C1(C)C (stereo not given in full) 6.21%
COc1cccc(CNS(=O)(=O)c2cnc(N)nc2)c1 -4.95%
COc1cc(O)c2c(c1)O[C@H](c1ccccc1)CC2=O -5.83%
Cc1ccc2[nH]c(CSc3nnc(C)s3)cc(=O)c2c1 -2.56%
COc1ccc(OCc2nnc(-c3ccccc3)o2)cc1 -6.57%
Cc1ccc(C)c(N2CCN(C(=O)c3ccc(Nc4nc5ccccc5n5nnnc45)cc3)CC2)c1 -2.99%
C=C[C@@]1(C)CC(=O)[C@]2(O)[C@@]3(C)[C@@H](O)CCC(C)(C)[C@@H]3[C@H](OC(=O)CCN(C)C)[C@H](OC(C)=O)[C@@]2(C)O1 -11.8% [at 78.4 µM]
CCC1Oc2ccccc2N(CC(=O)NCc2ccc(C)cc2)C1=O (stereo not given) -14.7%
CCOC(=O)c1ccc(N2C(=O)c3n[nH]c(-c4ccco4)c3C2c2ccc(F)cc2)cc1 (stereo not given) -17.7%
CNS(=O)(=O)c1cn(CC(=O)N2CCN(c3ccc(C(C)=O)cc3)CC2)cc1S(=O)(=O)NC -15.7%
O=C(Nc1noc2ccccc12)c1c(F)cccc1F -3.71%
CO[C@H]1C[C@H](O[C@H]2[C@H](C)[C@@H](O[C@@H]3O[C@H](C)C[C@H](N(C)C)[C@H]3O)[C@@H](C)C[C@]3(CO3)C(=O)[C@H](C)[C@@H](O)[C@@H](C)[C@@H](C)OC(=O)[C@@H]2C)O[C@@H](C)[C@@H]1O 10.5% [at 19.8 µM]
CC(C)C[C@H](NC(=O)[C@H](Cc1ccccc1)NC(=O)CNC(=O)CNC(=O)[C@@H](N)Cc1ccc(O)cc1)C(=O)N[C@@H](CCCN=C(N)N)C(=O)N[C@@H](CCCN=C(N)N)C(=O)N[C@@H](CCC(N)=O)C(=O)N[C@@H](Cc1ccccc1)C(=O)N[C@@H](CCCCN)C(=O)N[C@H](C(=O)N[C@H](C(=O)N[C@H](C(=O)O)[C@@H](C)O)C(C)C)C(C)C 9.86% [at 4.32 µM]
Cc1ccc(NC(=O)c2nc(-c3ccncc3)no2)c(Cl)c1 4.6%
CCCn1c(C)nc2c(N3CCCN(Cc4ccccc4)CC3)nc(C)nc21 -1.03%
COc1ccc(-c2noc(N3CCC(C(=O)N4CCN(c5cccc(C)c5C)CC4)CC3)n2)cc1 -5.97%
C=C(C)[C@]12C[C@@H](C)[C@@]34OC(Cc5ccccc5)(O[C@@H]1[C@@H]3C=C(COC(=O)Cc1cc(OC)c(O)cc1I)C[C@]1(O)C(=O)C(C)=C[C@@H]41)O2 -8.96%
CCc1ccc(Cn2c(CNS(=O)(=O)c3ccc(Cl)s3)nc3cccnc32)cc1 -7.88%
O=C(Nc1nnc(-c2ccco2)o1)c1ccc(Cl)c(Cl)c1 9.94%
O=C(OCc1ccccc1)c1ccccc1O 0.921%
CCOC(=O)N1CCN(S(=O)(=O)N2CCCC(C(=O)NCc3cccc(OC)c3)C2)CC1 (stereo not given) -6.38%
O=S(=O)(Nc1cccc2cccnc12)c1ccccc1 -9.29%
Oc1ccc(C2(c3ccc(O)cc3)CC3CC2C2CCCC32)cc1 (stereo not given) 0.368% [at 75.8 µM]
CCN(CC)CCNC(=O)c1nn(C)c2c1CS(=O)(=O)c1ccccc1-2 8.41%
CCOC(=O)c1c(S(=O)(=O)NCC(=O)Nc2ccc(F)cc2C)c(C)n(C)c1C -2.68%
CCOc1ccc(CCNC(=O)c2cnc3c(-c4ccccc4)c(C)nn3c2C)cc1OCC -1.56%

Potency, active:
Cc1oc(-c2cccc(Br)c2)nc1CSc1nc2ncccc2[nH]1 8.64 µM
